Consider 38 compounds from ChEMBL document CHEMBL4513141, “CO-ADD screening of NIH (USA) - Clinical Collection” (2021).

The term Inhibition denotes the change of the read-out against control, counted positive when it falls.

The structures appear in SMILES notation. Results with a measured potency or affinity are listed apart.

This test deals with Staphylococcus aureus. The note with it: Concentration 20 uM; ASSAY_TEST Inhibition of Bacterial Growth; detection method Absorption (OD600); MEDIA CAMHB; plate type 384well; NBS; CORNING #3640; time 18 hr.
As to `CC(COc1ccccc1Cc1ccccc1)N1CCCCC1.O=P(O)(O)O` (stereo not drawn), the Inhibition was found to be 12.26%.
Consider `CCC1(c2ccccc2)C(=O)NCNC1=O` [PRIMIDONE], for which the Inhibition is on record as 13.4%.
As for `CC(=O)O[C@]1(C(C)=O)CC[C@H]2[C@@H]3C[C@H](C)C4=CC(=O)CC[C@]4(C)[C@H]3CC[C@@]21C` [MEDROXYPROGESTERONE ACETATE], the figure is 10.39%; as for `Nc1ccc2cn[nH]c2c1`, -30.24%; as for `CNCCCC12CCC(c3ccccc31)c1ccccc12.Cl` [MAPROTILINE HYDROCHLORIDE], 15.07%.
Consider `COc1cc2nc(N(C)CCCNC(=O)C3CCCO3)nc(N)c2cc1OC` (stereo not drawn) [ALFUZOSIN], for which the Inhibition is on record as 6%.
As for `CCOC(=O)C1(CCCCCCOc2ccc(Cl)cc2)CO1` (stereo not drawn) [rac-ETOMOXIR], the figure is 3.7%.
For the compound `CCC(=C(c1ccccc1)c1ccc(OCCN(C)C)cc1)c1ccccc1`, the Inhibition was determined as 2.87%.
In the case of `CCN1CCC[C@H]1CNC(=O)c1cc(S(N)(=O)=O)ccc1OC` [LEVOSULPIRIDE], the Inhibition is given as 7.78%.
Next, `CC(C)C[C@H](NC(=O)[C@@H](O)[C@H](N)Cc1ccccc1)C(=O)O` [UBENIMEX]: 8.9%; `CC(C)NCC(O)COc1ccc(CCOCC2CC2)cc1.Cl` (stereo not drawn) [BETAXOLOL HYDROCHLORIDE]: 7.41%.
For `CC(Cc1ccc(O)c(O)c1)(NN)C(=O)O.O` (stereo not drawn), the Inhibition came out at 16.15%.
Next, `Cl.O=C1[C@H]2CCCC[C@H]2C(=O)N1CCCCN1CCN(c2nsc3ccccc23)CC1`: 14.1%; `O=C1[C@H](CC[C@H](O)c2ccc(F)cc2)[C@@H](c2ccc(O)cc2)N1c1ccc(F)cc1` [EZETIMIBE]: 5.57%; `Cc1ncc([N+](=O)[O-])n1CCO` [METRONIDAZOLE]: 17.23%.
Next, `Nc1ncnc2c1ncn2[C@@H]1O[C@H](CO)[C@@H](O)[C@@H]1O` [VIDARABINE]: 17.44%.
On to `CC1CC2C3CCC4=CC(=O)C=CC4(C)[C@@]3(Cl)C(O)CC2(C)C1(O)C(=O)CO` (stereo partly drawn), for which the Inhibition was determined as 12.42%.
Consider `O=C1c2c(O)cc(O)cc2O[C@H](c2ccc(O)c(O)c2)[C@H]1O` [(+)-TAXIFOLIN], for which the Inhibition was determined as 8.9%.
`CC(=O)SCC(Cc1ccccc1)C(=O)NCC(=O)OCc1ccccc1` (stereo not drawn) [RACECADOTRIL]: the Inhibition worked out at 11.13%.
With `CC(C(=O)O)c1cccc(C(=O)c2ccccc2)c1` (stereo not drawn) [KETOPROFEN], the Inhibition was determined as 6.88%.
For `Cc1ccc(Cl)c(Nc2ccccc2C(=O)[O-])c1Cl.O.[Na+]` [MECLOFENAMATE SODIUM], the Inhibition is 27.36%.
Consider `C[C@@H]1CN(CCCn2c3ccccc3c3ccccc32)C[C@H](C)N1.Cl.O`, for which the Inhibition was determined as 5.93%.
With `CCc1cccc2c3c([nH]c12)C(CC)(CC(=O)O)OCC3` (stereo not drawn) [ETODOLAC], the Inhibition stood at 5.09%.
`OCc1cc(C(O)CNCCCCCCOCCCCc2ccccc2)ccc1O` (stereo not drawn) [SALMETEROL]: the Inhibition is recorded as 15.16%.
For `CC1(C)S[C@@H]2[C@H](/N=C/N3CCCCCC3)C(=O)N2[C@H]1C(=O)O` [AMDINOCILLIN], the Inhibition worked out at 10.96%.
For `CC(C(O)c1ccc(O)cc1)N1CCC(Cc2ccccc2)CC1.O.O=C(O)C(O)C(O)C(=O)O` (stereo not drawn), the Inhibition came out at 9.87%.
On to `CC(=O)OCC(=O)[C@@]1(O)CC[C@H]2[C@@H]3C[C@H](C)C4=CC(=O)C=C[C@]4(C)[C@H]3[C@@H](O)C[C@@]21C` [METHYLPREDNISOLONE ACETATE], for which the Inhibition is 6.17%.
Take `CCOC(=O)[C@@H](CCc1ccccc1)N[C@@H](C)C(=O)N1CCC[C@H]1C(=O)O.O=C(O)/C=C\C(=O)O`: the Inhibition amounted to 8.37%.
For the compound `CC(C[N+](C)(C)C)OC(N)=O.[Cl-]` (stereo not drawn) [BETHANECHOL CHLORIDE], the Inhibition was 5.38%.
Regarding `O=C(O)c1cc2ccccc2c(Cc2c(O)c(C(=O)O)cc3ccccc23)c1O.OCCOCCN1CCN(C(c2ccccc2)c2ccc(Cl)cc2)CC1` [HYDROXYZINE PAMOATE], the Inhibition is on record as 11.96%.
`CNNCc1ccc(C(=O)NC(C)C)cc1.Cl` [PROCARBAZINE HYDROCHLORIDE]: the Inhibition came out at 12.92%.
On to `COc1cc(C(=O)NC2CCCNC2)cc(OC)c1OC` (stereo not drawn) [TROXIPIDE], for which the Inhibition was 21.18%.
With `CCCC1O[C@@H]2C[C@H]3[C@@H]4CCC5=CC(=O)C=C[C@]5(C)[C@H]4[C@@H](O)C[C@]3(C)[C@]2(C(=O)CO)O1` (stereo partly drawn) [BUDESONIDE], the Inhibition was found to be 6.99%.
Take `NS(=O)(=O)c1cc2c(cc1Cl)NCNS2(=O)=O` [HYDROCHLOROTHIAZIDE]: the Inhibition worked out at 6.38%.
For `COc1cc(C)c(/C=C/C(C)=C/C=C/C(C)=C/C(=O)O)c(C)c1C` [ACITRETIN], the Inhibition is recorded as -32.23%.
Take `Cc1[nH]cnc1CN1CCc2c(c3ccccc3n2C)C1=O.Cl` [ALOSETRON HYDROCHLORIDE]: the Inhibition amounted to 8.61%.
Next, `CC(=O)S[C@@H]1CC2=CC(=O)CC[C@]2(C)[C@H]2CC[C@@]3(C)[C@@H](CC[C@@]34CCC(=O)O4)[C@H]12` [SPIRONOLACTONE]: 18.37%; `Cc1cccc(C)c1NC(=O)C(C)N` (stereo not drawn) [TOCAINIDE]: 2.4%.
